# Test results reported in the supplement of paper PMC6555819.
# Columns and labels:
# Assay in all cases: PBM binding z-score (relative to random genomic background probes); higher = stronger binding; sequences stand for … in GC…GCGATTGACAGCGTAGAATGAAGG
# [1] = system: FXR:RXRa (NR concentration 270 nM, RXRa partner concentration 90 nM)
# Method in brief: (§1)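 Scanned fluorescence from custom Agilent 4×180K protein-binding microarrays was regression-normalized. Binding z-scores use random background probes as reference. Ligand-free nuclear receptor dimers were incubated on the arrays for 1 h and detected with antibodies against each partner (one per run).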
# [2] = system: LXRa:RXRa (NR concentration 270 nM, RXRa partner concentration 90 nM)
# Method in brief: as §1
# [3] = system: LXRa homodimer (NR concentration 270 nM)
# Method in brief: as §1
# [4] = system: LXRb:RXRa (NR concentration 270 nM, RXRa partner concentration 90 nM)
# Method in brief: as §1
# [5] = system: LXRb homodimer (NR concentration 270 nM)
# Method in brief: as §1
# [6] = system: PPARa:RXRa (NR concentration 270 nM, RXRa partner concentration 90 nM)
# Method in brief: as §1
# [7] = system: PPARg:RXRa (NR concentration 180 nM, RXRa partner concentration 90 nM)
# Method in brief: as §1
# [8] = system: PPARg:RXRa 270nM:90nM, anti-RXR (NR concentration 270 nM, RXRa partner concentration 90 nM)
# Method in brief: as §1
# [9] = system: PPARg:RXRa 30nM:10nM, anti-RXR (NR concentration 30 nM, RXRa partner concentration 10 nM)
# Method in brief: as §1
# [10] = system: PPARg:RXRa 90nM:30nM, anti-RXR (NR concentration 90 nM, RXRa partner concentration 30 nM)
# Method in brief: as §1
Sequence,PBM binding z-score [1],PBM binding z-score [2],PBM binding z-score [3],PBM binding z-score [4],PBM binding z-score [5],PBM binding z-score [6],PBM binding z-score [7],PBM binding z-score [8],PBM binding z-score [9],PBM binding z-score [10]
AGAACGAGGGCAATGAATTGATAGCACGGGTGGC,0.314,0.102,-0.259,0.0164,-0.479,1.32,1.27,0.732,0.112,0.346
ATATGTAGGTTAAGGGACATTCAGGTTGGTTCGC,0.93,1.06,0.514,0.945,0.703,3.79,6.5,6.51,4.44,6.65
CCTACTGGGCCATTCCGAGGTCATTGATCATATG,2.71,3.36,4.85,3.28,0.27,3.5,1.58,2.59,0.281,1.54
GCACACAGGTGAAACGCAGGTAACTCAGGGTGGC,0.021,0.302,-0.342,-0.349,-0.845,0.939,0.853,0.355,-0.481,-0.0562
TCGAGCAGGTTAGTCGGGGCATTCAGCCAACATA,-0.0429,-0.284,-0.517,0.593,-0.865,0.572,-0.408,-0.00465,0.101,0.383
CGTCAAAGTTCAACGTAACGTAACAGAAAGCAGC,6.54,5.59,2.98,3.72,1.38,4.94,4.58,4.97,2.08,3.84
TCGAGTAGGTTACCAATGGGGCATTCAACTTTCT,0.374,1.64,-0.293,1.55,0.172,1.67,0.652,1.67,1.26,1.67
CCTACTCGGCCACGAAAGGTCATTGATTCAGTGA,3.82,5.15,5.64,4.28,0.938,4.36,1.93,3.43,1.33,2.24
CGAACTAGGTCAAGTACAGTGAATCTCCGCACGC,4.5,2.83,0.474,2.32,0.607,4.85,7.57,6.29,4.41,5.92
TCGGACAGGTGAAGGTAACTCAGGTACGCAGTCG,0.451,1.52,0.174,0.636,-0.839,0.988,0.599,1.57,2.75,1.87
GCTAGTTGGTCAGTAAAAGTTCACACACCGGTCG,0.899,2.22,4.58,1.73,0.297,1.95,0.79,1.98,0.387,1.5
CATCCTAGGTCAGGGCCAGTATAGGAGGAACGTT,2.24,2.03,0.118,1.17,-0.0238,2.75,1.89,2.19,0.615,1.34
AGAATGACGTTATTAAGATCAGGGAATTGCGGTC,-0.71,-0.589,-0.146,-0.6,-0.12,-0.251,0.405,0.0531,-0.0762,0.151
ATCGACAGGTCGACGAGGTGAGTATACACCGTTT,0.539,0.314,-0.541,0.288,-0.436,1.42,1.11,0.392,0.0912,-0.0285
GCATATCGGTAATACAAGGTGAAAGTCCGATTGT,0.694,0.4,0.294,0.243,-0.333,0.84,0.415,0.8,0.385,0.634
CCTACTGGGCCATCAGCTCATTGATATCAACGTT,-0.649,-0.431,-0.409,-0.655,-0.446,-0.141,0.457,0.344,-0.273,0.098
ATCTCTAGGTAAGCCTCAGTTCAGTGAAGAACGC,0.31,0.658,0.468,0.438,0.861,0.35,-0.00624,0.396,-0.0235,0.487
AGTCAAAGTTCGGGACGAGGTAACGTAAAGCACG,0.65,0.402,-0.198,0.242,-0.3,1.08,1.85,2.33,0.491,1.33
TTACCAACGTGAAGGTCGTTGATCCCTCTGTAGA,1.87,1.9,0.292,1.88,-0.33,1.35,0.00743,0.541,0.511,0.656
ATCTCTAGGTAAAAGTTCGGTGAATCCCGAGGAT,0.161,0.141,0.132,0.00747,0.757,2.68,5.39,6.18,4.88,6.61
TAGCCTAGGTCAGATCGGGCCAGTGTACGCTATA,1.85,0.96,-0.454,0.525,-0.897,1.49,0.36,0.761,-0.533,-0.134
AGGCAAAGTTCACTAGGTAACGTAAGATTCAGCT,5.31,5.15,2.57,3.12,0.881,4.61,6.33,6.04,2.78,5.21
TGAAGGAGGTTAAAGATCAGGGAACGTGGCGTCG,2.43,2.05,0.112,1.62,0.187,3.67,4.96,5.81,4.55,6.03
AGTCTAAGTTCATCTAGGTAACGTAAGATATGCT,4.07,4.07,1.92,2.09,0.539,3.17,1.72,2.24,0.691,1.31
AGAATTAGGTTATTAAGATCAGGGAATTGCGGTC,0.488,0.607,0.495,0.404,0.244,1.87,1.99,2.31,1.74,1.58

Sequence,PBM binding z-score [1],PBM binding z-score [2],PBM binding z-score [3],PBM binding z-score [4],PBM binding z-score [5],PBM binding z-score [6],PBM binding z-score [7],PBM binding z-score [8],PBM binding z-score [9],PBM binding z-score [10]
GCTTGTAGATCAAGGTTAAGAAAGACTAAGCTAA,0.0354,0.884,-0.55,0.55,-0.627,1.56,1.01,2.05,0.29,1.56
CCGACTGGGGCAAAGGTTCCCATACTCAGTACGA,-0.153,-0.12,-0.431,-0.0438,-1.02,3,7.57,6.87,6.55,6.97
TCATATAGCTAAATGCTAGGTGAAAGTCCGATCT,0.567,0.2,-0.0142,0.288,-0.55,0.6,0.313,1.67,2.82,2.07
CAAACTAGGTCACGAAAGGTCAAAGTCGAATGAC,7.74,8.37,7.89,7.46,2.8,6.76,10.7,8.68,7.48,8.74
TCTGGTAGGTCAGTTGGTCAGCTAACGAGCTGCC,1.49,1.41,0.0494,1.09,0.418,2.17,1.6,2.93,2.4,2.47
CGAACTAGGTCATTGACAGGACTGTGAATAGTAA,4.46,2.5,0.131,1.81,0.103,4.71,7.38,6.1,4.05,5.52
CGTAGTTGGTCAGGAGGTCACACACCGGATATGA,3.37,3.49,2.03,3.36,0.65,4.17,2.96,4.01,1.36,3.36
TCATATAGGAAAACAGGTGAAAGTCCGTAAGTTA,1.22,1.13,0.235,1.11,-0.323,1.44,1.13,2.8,4.43,3.77
GGAAGGAGGGCATTCGAGTTGATAGCATGGCGAT,1.31,1.78,0.199,0.866,0.337,1.46,0.926,1.07,-0.0182,0.639
GTACCAAGGTGGATAGGTCGTTGATGAGTAGGCG,-0.366,-0.16,-0.154,-0.255,-0.708,0.372,0.422,0.293,-0.451,0.026
ACTAGCAGGCCGAGGGTCACTCAAGATTAGTCCG,0.88,1.52,-0.557,1.31,-0.725,2.71,3.61,4.99,2.21,4.78
CCGACTCGGGCAGAAAGGTTACCATACCATCCGG,0.546,0.698,-0.128,0.841,-0.536,1.97,1.41,2.44,0.663,1.76
GCTATTAGTTGAAAGGGCAACTGAATGATTCTCG,0.614,0.896,0.18,1.1,0.073,2.51,2.65,4.03,2.6,4.54
ACAGACAGGTAAGTGAAGGTAACTCAGCTGGACG,0.106,0.0707,-0.103,-0.313,-0.579,-0.355,0.687,-0.165,-0.141,-0.389
CGTCCAAGGTCAGAGGTCAGTGAAGAGATGACGG,6.67,5.39,1.56,4.73,0.465,6.09,8.26,6.86,5.6,7.06
CGTCCAAGGTCAGAAAGGTCAGTGAATGCCGAGT,5.85,5,3.05,4.56,0.524,4.94,3.36,4.31,0.967,2.8
TCATATAGGTAAAACGTGAAAGTCGGTGTGGTAA,0.91,0.644,0.37,0.856,0.255,2.09,2.92,4.34,4.63,4.71
AGAATGAGGTTATTAAGATCAGCGAATTGCGGTC,1.3,1.23,0.0436,1.11,-0.0862,2.49,1.47,1.85,0.288,1.29
CCTTACGGGTCAAGGTTCTAGCACGGGTGGTACG,5.14,3.35,-0.039,2.64,-0.204,4.86,4.7,5.18,2.28,4.24
GATACAGGGTCAGCTAGAGGCCAGCGTATGGAAA,4.35,2.75,-0.301,2.11,-1.03,4.37,3.18,3.49,0.694,1.92
CGAACTAGGTCAAGGACAGTGACTCTCCGCACGC,3.47,2.28,0.349,1.58,-0.267,4.79,7.35,6.66,3.92,6.28
TAGCCTAGGTCATTGGCCCAGTATAGTACGCATC,4.84,3.9,1.34,2.45,-0.219,3.53,2.1,2.32,0.439,1.49
TCTGCTAGGACAACGATGGTCAGCTAATCTGCTA,-0.541,-0.708,-0.957,-0.773,-0.823,-0.569,-0.0545,0.0795,0.983,0.581
CCTAGTTGGTCTGGAGGTCACACACCGGATATGA,3.79,4.06,3.63,3.51,0.759,4.17,2.1,3.14,0.849,2.61
